Measurements taken from the supplement of paper PMC8728848.
About 410 targets per protein were measured; listed, in parts, are those with the strongest signals and a random draw of the rest.

Columns and labels:
Test in all cases: glycan array binding signal (z-score within array); higher = stronger binding
Settings in all cases: glycan notation: IUPAC condensed, linker removed
[1] = target: Fuc(a1-2)Gal(b1-3)GalNAc(a1-3)[Fuc(a1-2)]Gal(b1-4)Glc
How it was run: (§1)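 Glycan array binding is given as a within-array Z-score, which can be read as non-binding when negative. The arrays, 3228 of them, came from the Consortium for Functional Glycomics database and were retained only where the protein sequence was available. Z-scores were averaged across arrays of the same protein sequence at different concentrations or buffers and across linkers.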

[2] = target: Fuc(a1-2)Gal(b1-3)GlcNAc(b1-3)GalNAc
How it was run: as §1

[3] = target: Fuc(a1-2)Gal(b1-3)GlcNAc(b1-3)[Neu5Ac(a2-6)Gal(b1-4)GlcNAc(b1-6)]Gal(b1-4)Glc
How it was run: as §1

[4] = target: Fuc(a1-2)Gal(b1-4)GlcNAc(b1-3)Gal(b1-4)GlcNAc
How it was run: as §1

[5] = target: Fuc(a1-2)Gal(b1-4)GlcNAc(b1-3)Gal(b1-4)GlcNAc(b1-3)Gal(b1-4)GlcNAc
How it was run: as §1

[6] = target: Fuc(a1-2)Gal(b1-4)[Fuc(a1-3)]GlcNAc(b1-2)Man(a1-3)[Fuc(a1-2)Gal(b1-4)[Fuc(a1-3)]GlcNAc(b1-2)Man(a1-6)]Man(b1-4)GlcNAc(b1-4)[Fuc(a1-6)]GlcNAc
How it was run: as §1

[7] = target: Fuc(a1-2)Gal(b1-4)[Fuc(a1-3)]GlcNAc(b1-3)Gal(b1-4)[Fuc(a1-3)]GlcNAc(b1-3)Gal(b1-4)[Fuc(a1-3)]GlcNAc
How it was run: as §1

[8] = target: Fuc(a1-2)Gal3S(b1-4)GlcNAc
How it was run: as §1

[9] = target: Fuc(a1-2)[Gal(a1-3)]Gal(b1-4)GlcNAc
How it was run: as §1

[10] = target: Fuc(a1-2)[Gal(a1-3)]Gal(b1-4)GlcNAc(b1-2)Man
How it was run: as §1

[11] = target: Fuc(a1-2)[GalNAc(a1-3)]Gal(b1-4)GlcNAc(b1-2)Man(a1-3)[Fuc(a1-2)[GalNAc(a1-3)]Gal(b1-4)GlcNAc(b1-2)Man(a1-6)]Man(b1-4)GlcNAc(b1-4)GlcNAc
How it was run: as §1

[12] = target: Fuc(a1-2)[GalNAc(a1-3)]Gal(b1-4)GlcNAc(b1-3)Gal(b1-4)GlcNAc
How it was run: as §1

[13] = target: Fuc(a1-2)[GalNAc(a1-3)]Gal(b1-4)GlcNAc(b1-6)GalNAc
How it was run: as §1

[14] = target: Fuc(a1-3)[Gal(b1-4)]GlcNAc(b1-6)[Gal(b1-3)GlcNAc(b1-3)]Gal(b1-4)Glc
How it was run: as §1

[15] = target: Fuc(a1-3)[GalNAc(b1-4)]GlcNAc
How it was run: as §1

Gal(a1-3)Gal(b1-3)GlcNAc = target: Gal(a1-3)Gal(b1-3)GlcNAc
How it was run: as §1

[16] = target: Gal(b1-3)GlcNAc(b1-2)Man(a1-3)[GlcNAc(b1-4)][Gal(b1-3)GlcNAc(b1-2)Man(a1-6)]Man(b1-4)GlcNAc(b1-4)GlcNAc
How it was run: as §1

[17] = target: Gal(b1-3)GlcNAc(b1-3)Gal(b1-4)GlcNAc(b1-2)[Gal(b1-3)GlcNAc(b1-3)Gal(b1-4)GlcNAc(b1-6)]Man(a1-6)[Gal(b1-3)GlcNAc(b1-3)Gal(b1-4)GlcNAc(b1-2)Man(a1-3)]Man(b1-4)GlcNAc(b1-4)[Fuc(a1-6)]GlcNAc
How it was run: as §1

[18] = target: Gal(b1-3)GlcNAc(b1-3)Gal(b1-4)GlcNAc(b1-3)Gal(b1-4)GlcNAc(b1-2)[Gal(b1-3)GlcNAc(b1-3)Gal(b1-4)GlcNAc(b1-3)Gal(b1-4)GlcNAc(b1-6)]Man(a1-6)[Gal(b1-3)GlcNAc(b1-3)Gal(b1-4)GlcNAc(b1-3)Gal(b1-4)GlcNAc(b1-2)Man(a1-3)]Man(b1-4)GlcNAc(b1-4)[Fuc(a1-6)]GlcNAc
How it was run: as §1

[19] = target: Gal(b1-3)[Fuc(a1-4)]GlcNAc(b1-3)Gal(b1-3)[Fuc(a1-4)]GlcNAc
How it was run: as §1

Gal(b1-4)Glc = target: Gal(b1-4)Glc
How it was run: as §1

[20] = target: Gal(b1-4)GlcNAc(b1-3)Gal(b1-4)GlcNAc(b1-2)[Gal(b1-4)GlcNAc(b1-3)Gal(b1-4)GlcNAc(b1-6)]Man(a1-6)[Gal(b1-4)GlcNAc(b1-3)Gal(b1-4)GlcNAc(b1-2)Man(a1-3)]Man(b1-4)GlcNAc(b1-4)GlcNAc
How it was run: as §1

[21] = target: Gal(b1-4)GlcNAc(b1-3)Gal(b1-4)GlcNAc(b1-3)Gal(b1-4)GlcNAc(b1-3)Gal(b1-4)GlcNAc(b1-2)[Gal(b1-4)GlcNAc(b1-3)Gal(b1-4)GlcNAc(b1-3)Gal(b1-4)GlcNAc(b1-3)Gal(b1-4)GlcNAc(b1-6)]Man(a1-6)[Gal(b1-4)GlcNAc(b1-3)Gal(b1-4)GlcNAc(b1-3)Gal(b1-4)GlcNAc(b1-3)Gal(b1-4)GlcNAc(b1-2)Man(a1-3)]Man(b1-4)GlcNAc(b1-4)[Fuc(a1-6)]GlcNAc
How it was run: as §1

[22] = target: Gal(b1-4)GlcNAc(b1-6)Gal(b1-4)GlcNAc
How it was run: as §1

Gal(b1-4)GlcNAc6P = target: Gal(b1-4)GlcNAc6P
How it was run: as §1

Gal3S(b1-4)GlcNAc = target: Gal3S(b1-4)GlcNAc
How it was run: as §1

B1: MXA PilAct-eGFP (Myxococcus xanthus), Q59589 (protein)
chain: MRVSRFNPRNRGFTLIELMIVVAIIGILAAIAIPNFIKFQARSKQSEAKTNLKALYTAQKSFFSEKDRYSDFANEIGFAPERGNRYGYRVSAAAGDCEVRNAADLPVPAAGVPCISNDSFRFGANSAIDDPTPVVARFVPQGAAGWNTTLGVQPTIADCPNCNFFAGARGNADNEATFDDWVIAGFEGSGQVGPCSEAGNVASGTPYNTRNDVACDGAAQ
- glycan array binding signal (z-score) [1]: 0.469
- glycan array binding signal (z-score) [2]: -0.348
- glycan array binding signal (z-score) [3]: -0.4
- glycan array binding signal (z-score) [4]: 0.643
- glycan array binding signal (z-score) [5]: 2.63
- glycan array binding signal (z-score) [6]: -0.459
- glycan array binding signal (z-score) [7]: -0.292
- glycan array binding signal (z-score) [8]: -0.55
- glycan array binding signal (z-score) [9]: 0.335
- glycan array binding signal (z-score) [10]: -0.112
- glycan array binding signal (z-score) [11]: 3.39
- glycan array binding signal (z-score) [12]: -0.546
- glycan array binding signal (z-score) [13]: 0.269
- glycan array binding signal (z-score) [14]: -0.768
- glycan array binding signal (z-score) [15]: -1.22
- glycan array binding signal (z-score) (Gal(a1-3)Gal(b1-3)GlcNAc): -1.1
- glycan array binding signal (z-score) [16]: 0.003
- glycan array binding signal (z-score) [17]: 6.11
- glycan array binding signal (z-score) [18]: 4.94
- glycan array binding signal (z-score) [19]: -2.03
- glycan array binding signal (z-score) (Gal(b1-4)Glc): -1.09
- glycan array binding signal (z-score) [20]: -0.993
- glycan array binding signal (z-score) [21]: 3.46
- glycan array binding signal (z-score) [22]: 0.221
- glycan array binding signal (z-score) (Gal(b1-4)GlcNAc6P): 0.348
- glycan array binding signal (z-score) (Gal3S(b1-4)GlcNAc): -0.174
